# Test results as given in publication PMC11062922 (Nature Chemical Biology, 2023).
# Like-named read-outs stand apart in the source and are kept apart here.
# How the values were obtained:
# [1] = tested on: MARK3; conditions: read-out: apparent Kd, n = 1
# [2] = tested on: MARK4; conditions: read-out: apparent Kd, n = 1
# [3] = compound concentrations:100 nM and 1000 nM (sheet 'Lestaurtinib' of Supplementary Table 1),run:Lestaurtinib_02473_R3,Plate:MR010
# [4] = compound concentrations:100 nM and 1000 nM (sheet 'Lestaurtinib' of Supplementary Table 1),run:Lestaurtinib_02482_R2,Plate:MR011
# [5] = compound concentrations:100 nM and 1000 nM (sheet 'Lestaurtinib' of Supplementary Table 1),run:Lestaurtinib_02482_R3,Plate:MR011
# [6] = compound concentrations:100 nM and 1000 nM (sheet 'Lestaurtinib' of Supplementary Table 1),run:Lestaurtinib_02487_R1,Plate:MR012
# [7] = compound concentrations:100 nM and 1000 nM (sheet 'Lestaurtinib' of Supplementary Table 1),run:Lestaurtinib_02487_R2,Plate:MR012
# [8] = compound concentrations:100 nM and 1000 nM (sheet 'Lestaurtinib' of Supplementary Table 1),run:Lestaurtinib_02496_R2,Plate:MR013
# [9] = compound concentrations:100 nM and 1000 nM (sheet 'Lestaurtinib' of Supplementary Table 1),run:Lestaurtinib_02496_R3,Plate:MR013
# [10] = compound concentrations:100 nM and 1000 nM (sheet 'Lestaurtinib' of Supplementary Table 1),run:Lestaurtinib_02566_R1,Plate:MR014
# [11] = compound concentrations:100 nM and 1000 nM (sheet 'Lestaurtinib' of Supplementary Table 1),run:Lestaurtinib_02572_R1,Plate:MR015
# [12] = compound concentrations:100 nM and 1000 nM (sheet 'Lestaurtinib' of Supplementary Table 1),run:Lestaurtinib_02577_R1,Plate:MR016
# [13] = compound concentrations:100 nM and 1000 nM (sheet 'Lestaurtinib' of Supplementary Table 1),run:Lestaurtinib_02577_R3,Plate:MR016
# [14] = compound concentrations:100 nM and 1000 nM (sheet 'Lestaurtinib' of Supplementary Table 1),run:Lestaurtinib_02584_R3,Plate:MR017
# [15] = compound concentrations:100 nM and 1000 nM (sheet 'Lestaurtinib' of Supplementary Table 1),run:Lestaurtinib_02606_R3,Plate:MR019
# [16] = compound concentrations:100 nM and 1000 nM (sheet 'Lestaurtinib' of Supplementary Table 1),run:Lestaurtinib_02624_R2,Plate:MR020
substance,measurement,setting,value
Lestaurtinib,potency estimated from few doses,"[1]; compound concentrations:100 nM and 1000 nM (sheet 'Lestaurtinib' of Supplementary Table 1),run:Lestaurtinib_02443_R3,Plate:MR009",217 nM
same,potency estimated from few doses,[1]; [3],98.5 nM
same,potency estimated from few doses,[1]; [4],158 nM
same,potency estimated from few doses,[1]; [5],140 nM
same,potency estimated from few doses,[1]; [6],153 nM
same,potency estimated from few doses,[1]; [7],200 nM
same,potency estimated from few doses,"[1]; compound concentrations:100 nM and 1000 nM (sheet 'Lestaurtinib' of Supplementary Table 1),run:Lestaurtinib_02487_R3,Plate:MR012",172 nM
same,potency estimated from few doses,[1]; [8],153 nM
same,potency estimated from few doses,[1]; [9],146 nM
same,potency estimated from few doses,[1]; [10],140 nM
same,potency estimated from few doses,[1]; [11],140 nM
same,potency estimated from few doses,"[1]; compound concentrations:100 nM and 1000 nM (sheet 'Lestaurtinib' of Supplementary Table 1),run:Lestaurtinib_02572_R2,Plate:MR015",162 nM
same,potency estimated from few doses,[1]; [12],158 nM
same,potency estimated from few doses,"[1]; compound concentrations:100 nM and 1000 nM (sheet 'Lestaurtinib' of Supplementary Table 1),run:Lestaurtinib_02577_R2,Plate:MR016",224 nM
same,potency estimated from few doses,[1]; [13],259 nM
same,potency estimated from few doses,[1]; [14],211 nM
same,potency estimated from few doses,"[1]; compound concentrations:100 nM and 1000 nM (sheet 'Lestaurtinib' of Supplementary Table 1),run:Lestaurtinib_02601_R2,Plate:MR018",184 nM
same,potency estimated from few doses,"[1]; compound concentrations:100 nM and 1000 nM (sheet 'Lestaurtinib' of Supplementary Table 1),run:Lestaurtinib_02606_R2,Plate:MR019",131 nM
same,potency estimated from few doses,[1]; [15],162 nM
same,potency estimated from few doses,"[1]; compound concentrations:100 nM and 1000 nM (sheet 'Lestaurtinib' of Supplementary Table 1),run:Lestaurtinib_02624_R1,Plate:MR020",146 nM
same,potency estimated from few doses,[1]; [16],143 nM
same,potency estimated from few doses,"[1]; compound concentrations:100 nM and 1000 nM (sheet 'Lestaurtinib' of Supplementary Table 1),run:Lestaurtinib_02724_R1,Plate:MR021",157 nM
same,potency estimated from few doses,"[1]; compound concentrations:100 nM and 1000 nM (sheet 'Lestaurtinib' of Supplementary Table 1),run:Lestaurtinib_02724_R2,Plate:MR021",180 nM
same,potency estimated from few doses,"[1]; compound concentrations:100 nM and 1000 nM (sheet 'Lestaurtinib' of Supplementary Table 1),run:Lestaurtinib_02724_R3,Plate:MR021",163 nM
same,potency estimated from few doses,"[1]; compound concentrations:100 nM and 1000 nM (sheet 'Lestaurtinib' of Supplementary Table 1),run:Lestaurtinib_02752_R3,Plate:MR025",189 nM
same,potency estimated from few doses,"[1]; compound concentrations:100 nM and 1000 nM (sheet 'Lestaurtinib' of Supplementary Table 1),run:Lestaurtinib_02765_R3,Plate:MR026",143 nM
same,potency estimated from few doses,"[1]; compound concentrations:100 nM and 1000 nM (sheet 'Lestaurtinib' of Supplementary Table 1),run:Lestaurtinib_02766_R3,Plate:MR027",137 nM
same,potency estimated from few doses,"[1]; compound concentrations:100 nM and 1000 nM (sheet 'Lestaurtinib' of Supplementary Table 1),run:Lestaurtinib_02768_R3,Plate:MR028",136 nM
same,potency estimated from few doses,"[1]; compound concentrations:100 nM and 1000 nM (sheet 'Lestaurtinib' of Supplementary Table 1),run:Lestaurtinib_02795_R1,Plate:MR022",154 nM
same,potency estimated from few doses,"[1]; compound concentrations:100 nM and 1000 nM (sheet 'Lestaurtinib' of Supplementary Table 1),run:Lestaurtinib_02795_R2,Plate:MR022",141 nM
same,potency estimated from few doses,"[1]; compound concentrations:100 nM and 1000 nM (sheet 'Lestaurtinib' of Supplementary Table 1),run:Lestaurtinib_02795_R3,Plate:MR022",268 nM
same,potency estimated from few doses,"[1]; compound concentrations:100 nM and 1000 nM (sheet 'Lestaurtinib' of Supplementary Table 1),run:Lestaurtinib_02896_R1,Plate:MR030",142 nM
same,potency estimated from few doses,"[1]; compound concentrations:100 nM and 1000 nM (sheet 'Lestaurtinib' of Supplementary Table 1),run:Lestaurtinib_02896_R3,Plate:MR030",159 nM
same,potency estimated from few doses,"[1]; compound concentrations:100 nM and 1000 nM (sheet 'Lestaurtinib' of Supplementary Table 1),run:Lestaurtinib_03172_R1,Plate:MR031",161 nM
same,potency estimated from few doses,"[1]; compound concentrations:100 nM and 1000 nM (sheet 'Lestaurtinib' of Supplementary Table 1),run:Lestaurtinib_03172_R2,Plate:MR031",207 nM
same,potency estimated from few doses,"[1]; compound concentrations:100 nM and 1000 nM (sheet 'Lestaurtinib' of Supplementary Table 1),run:Lestaurtinib_03172_R3,Plate:MR031",146 nM
same,potency estimated from few doses,"[1]; compound concentrations:100 nM and 1000 nM (sheet 'Lestaurtinib' of Supplementary Table 1),run:Lestaurtinib_03260_R1,Plate:MR033",381 nM
same,potency estimated from few doses,"[1]; compound concentrations:100 nM and 1000 nM (sheet 'Lestaurtinib' of Supplementary Table 1),run:Lestaurtinib_03260_R2,Plate:MR033",379 nM
same,potency estimated from few doses,"[1]; compound concentrations:100 nM and 1000 nM (sheet 'Lestaurtinib' of Supplementary Table 1),run:Lestaurtinib_03260_R3,Plate:MR033",184 nM
same,potency estimated from few doses,"[2]; compound concentrations:100 nM and 1000 nM (sheet 'Lestaurtinib' of Supplementary Table 1),run:Lestaurtinib_02339_R2,Plate:MR001",165 nM
same,potency estimated from few doses,"[2]; compound concentrations:100 nM and 1000 nM (sheet 'Lestaurtinib' of Supplementary Table 1),run:Lestaurtinib_02339_R3,Plate:MR001",385 nM
same,potency estimated from few doses,"[2]; compound concentrations:100 nM and 1000 nM (sheet 'Lestaurtinib' of Supplementary Table 1),run:Lestaurtinib_02364_R1,Plate:MR002",73 nM
same,potency estimated from few doses,"[2]; compound concentrations:100 nM and 1000 nM (sheet 'Lestaurtinib' of Supplementary Table 1),run:Lestaurtinib_02367_R2,Plate:MR003",79.7 nM
same,potency estimated from few doses,"[2]; compound concentrations:100 nM and 1000 nM (sheet 'Lestaurtinib' of Supplementary Table 1),run:Lestaurtinib_02367_R3,Plate:MR003",85.1 nM
same,potency estimated from few doses,"[2]; compound concentrations:100 nM and 1000 nM (sheet 'Lestaurtinib' of Supplementary Table 1),run:Lestaurtinib_02381_R3,Plate:MR004",209 nM
same,potency estimated from few doses,"[2]; compound concentrations:100 nM and 1000 nM (sheet 'Lestaurtinib' of Supplementary Table 1),run:Lestaurtinib_02422_R1,Plate:MR006",74.8 nM
same,potency estimated from few doses,"[2]; compound concentrations:100 nM and 1000 nM (sheet 'Lestaurtinib' of Supplementary Table 1),run:Lestaurtinib_02422_R3,Plate:MR006",86.4 nM
same,potency estimated from few doses,"[2]; compound concentrations:100 nM and 1000 nM (sheet 'Lestaurtinib' of Supplementary Table 1),run:Lestaurtinib_02437_R1,Plate:MR007",974 nM
same,potency estimated from few doses,"[2]; compound concentrations:100 nM and 1000 nM (sheet 'Lestaurtinib' of Supplementary Table 1),run:Lestaurtinib_02438_R3,Plate:MR008",83.1 nM
same,potency estimated from few doses,"[2]; compound concentrations:100 nM and 1000 nM (sheet 'Lestaurtinib' of Supplementary Table 1),run:Lestaurtinib_02443_R2,Plate:MR009",93.4 nM
same,potency estimated from few doses,"[2]; compound concentrations:100 nM and 1000 nM (sheet 'Lestaurtinib' of Supplementary Table 1),run:Lestaurtinib_02473_R1,Plate:MR010",84.5 nM
same,potency estimated from few doses,[2]; [3],59.7 nM
same,potency estimated from few doses,[2]; [4],86.4 nM
same,potency estimated from few doses,[2]; [5],83.9 nM
same,potency estimated from few doses,[2]; [6],703 nM
same,potency estimated from few doses,[2]; [7],162 nM
same,potency estimated from few doses,[2]; [8],83.9 nM
same,potency estimated from few doses,[2]; [9],668 nM
same,potency estimated from few doses,[2]; [10],708 nM
same,potency estimated from few doses,"[2]; compound concentrations:100 nM and 1000 nM (sheet 'Lestaurtinib' of Supplementary Table 1),run:Lestaurtinib_02566_R2,Plate:MR014",36.8 nM
same,potency estimated from few doses,"[2]; compound concentrations:100 nM and 1000 nM (sheet 'Lestaurtinib' of Supplementary Table 1),run:Lestaurtinib_02566_R3,Plate:MR014",497 nM
same,potency estimated from few doses,[2]; [11],115 nM
same,potency estimated from few doses,[2]; [12],141 nM
same,potency estimated from few doses,[2]; [13],199 nM
same,potency estimated from few doses,"[2]; compound concentrations:100 nM and 1000 nM (sheet 'Lestaurtinib' of Supplementary Table 1),run:Lestaurtinib_02584_R1,Plate:MR017",85.5 nM
same,potency estimated from few doses,"[2]; compound concentrations:100 nM and 1000 nM (sheet 'Lestaurtinib' of Supplementary Table 1),run:Lestaurtinib_02584_R2,Plate:MR017",74.7 nM
same,potency estimated from few doses,[2]; [14],80.1 nM
same,potency estimated from few doses,"[2]; compound concentrations:100 nM and 1000 nM (sheet 'Lestaurtinib' of Supplementary Table 1),run:Lestaurtinib_02601_R1,Plate:MR018",90.9 nM
same,potency estimated from few doses,"[2]; compound concentrations:100 nM and 1000 nM (sheet 'Lestaurtinib' of Supplementary Table 1),run:Lestaurtinib_02601_R3,Plate:MR018",93.4 nM
same,potency estimated from few doses,[2]; [15],115 nM
same,potency estimated from few doses,[2]; [16],84.3 nM
same,potency estimated from few doses,"[2]; compound concentrations:100 nM and 1000 nM (sheet 'Lestaurtinib' of Supplementary Table 1),run:Lestaurtinib_02624_R3,Plate:MR020",78.4 nM
